{"source": "paper PMC4552634", "about": "“A New Set of Chemical Starting Points with Plasmodium falciparum Transmission-Blocking Potential for Antimalarial Drug Discovery” (PLoS ONE, 2015)", "note": "The whole screen tested about 13,000 compounds, of which about 3,200 (25%) showed an effect of 50% or more. The list shows a part of the results.", "data": [{"system": "P. falciparum stage V gametocytes", "parameters": "BacTiter-Glo ATP luminescence viability of purified stage V gametocytes in 384-well plates, per cent inhibition versus DMSO", "details": "48 h, 5 µM; inhibitor", "units": {"% Inhibition": "%"}, "values": [{"smiles": "N#Cc1ccc(N[C@@H](CC2CCCCC2)C(=O)N[C@@H]2CCCc3ccccc32)c2ccccc12", "note": "[TCMDC-136633]", "% Inhibition": 13.98}, {"smiles": "CCc1ccc(CN2CCC(CNC(=O)c3cc(-c4ccccc4Cl)cs3)C2)cc1", "note": "(centres unmarked) [TCMDC-134433]", "% Inhibition": 74.35}, {"smiles": "Cc1cc(C)c(NC(=O)N2CCCN(CCCCCNC(=O)/C=C/c3ccc(Cl)c(Cl)c3)CC2)c(C)c1", "note": "[TCMDC-135753]", "% Inhibition": 28.16}, {"smiles": "COc1ccc(NC(=O)/C=C/c2ccccc2Cl)cc1OCCN1CCC(NCc2cccnc2)CC1", "note": "[TCMDC-140758]", "% Inhibition": -13.35}, {"smiles": "CC(C)(C)n1nnnc1C(c1cccnc1)N(Cc1ccccc1)Cc1ccc(Cl)cc1", "note": "(centres unmarked) [TCMDC-123530]", "% Inhibition": 11.45}, {"smiles": "CN(CCN(C)CC(O)c1ccc(Cl)c(Cl)c1)CC(O)c1ccc(Cl)c(Cl)c1", "note": "(stereo not drawn) [TCMDC-141988]", "% Inhibition": -33.12}, {"smiles": "Cc1nc(C)c(-c2ccc(Oc3ccc(OC(F)(F)F)cc3)cc2)c(OC(=O)c2ccc(CN(C)C)cc2)c1Cl", "note": "[TCMDC-137382]", "% Inhibition": 68.19}, {"smiles": "O=C(Nc1ccc(OC2CCN(Cc3ccccc3)CC2)c(Cl)c1)c1cccs1", "note": "[TCMDC-133990]", "% Inhibition": 24.3}, {"smiles": "CC1(C)N=C(NC(=O)Nc2ccc([N+](=O)[O-])cc2)N=C(N)N1OCc1cccc2ccccc12", "note": "[TCMDC-131582]", "% Inhibition": 35.05}, {"smiles": "Nc1cccc(CNCc2cccc(-c3csc(-c4nc5ccccc5[nH]4)c3)c2)c1", "note": "[TCMDC-132925]", "% Inhibition": -31.54}, {"smiles": "CC(C)Cn1cc2c(ccc3nc(N)nc(N)c32)n1", "note": "[TCMDC-137969]", "% Inhibition": -46.77}, {"smiles": "O=C(Nc1cccc(-c2ccc(-c3nc4ccc(C(F)(F)F)cc4[nH]3)cc2)c1)c1ccncc1", "note": "[TCMDC-136967]", "% Inhibition": -31.79}, {"smiles": "COc1ccc(C=C2SC(=N)N(c3ccccc3OC)C2=O)cc1", "note": "[TCMDC-124486]", "% Inhibition": 37.63}, {"smiles": "Cc1ccc(-c2nnc(-c3ccc(C(=O)NC4CCN(Cc5ccc(C#N)cc5)CC4)cc3)o2)cc1Br", "note": "[TCMDC-136130]", "% Inhibition": -28.74}, {"smiles": "NC(=O)c1cccc(C(=O)Nc2cccc(-c3cccc(-c4nc5ccc(F)cc5[nH]4)c3)c2)c1", "note": "[TCMDC-132198]", "% Inhibition": -10.48}, {"smiles": "Cc1cccc(C(=O)Nc2ccnc(N3CCC(N(C)Cc4cccc(C#N)c4)CC3)c2)c1", "note": "[TCMDC-134973]", "% Inhibition": -4.566}, {"smiles": "N=C(N)c1ccc2nc(SCc3ccccc3)[nH]c2c1", "note": "[TCMDC-131872]", "% Inhibition": 24.07}, {"smiles": "CCCCNC(=O)[C@@H](NC(=O)c1ccc(O)c(-c2ccc(Cl)c(Cl)c2)c1)C(C)C", "note": "[TCMDC-140839]", "% Inhibition": 36.3}, {"smiles": "O=C(N[C@@H](Cc1ccccc1)[C@H](O)CNC1CCc2ccccc2C1)c1cc(C2CCCC2)cc(N2CCCC2=O)c1", "note": "(some centres unmarked) [TCMDC-134647]", "% Inhibition": -1.727}, {"smiles": "Cc1cccc2nc(-c3ccc(-c4cccc(CNCCCNS(C)(=O)=O)c4)s3)[nH]c12.O=C(O)C(F)(F)F", "note": "[TCMDC-133078]", "% Inhibition": -8.111}, {"smiles": "Cc1ccc(-n2c(C)nc3c(Nc4ccc(-c5ccncc5)cc4)ncnc32)c(C)c1", "note": "[TCMDC-136289]", "% Inhibition": 103.3}, {"smiles": "COc1ccc(CC2(c3ccc(F)cc3)N=C(N)N(CCCc3ccc(F)c(F)c3)C2=O)cc1", "note": "(centres unmarked) [TCMDC-136542]", "% Inhibition": -2.474}, {"smiles": "COC(=O)c1ccc(CCC(C)NCC(O)c2cccc(C(F)(F)F)c2)cc1", "note": "(stereo not drawn) [TCMDC-131440]", "% Inhibition": 17.3}, {"smiles": "O=C(Nc1cccc(OC2CCN(Cc3ccsc3)CC2)c1)c1ccc(C(F)(F)F)cc1", "note": "[TCMDC-133737]", "% Inhibition": -11.34}, {"smiles": "NC1=NC(c2ccccc2)N(c2ccc(Cl)c(Cl)c2)C(N)=N1", "note": "(centres unmarked) [TCMDC-136305]", "% Inhibition": 1.025}, {"smiles": "O=C(Nc1ccc(-c2ccccc2)cc1)Nc1cccc(Cn2nc(Cl)c(N3CCNCC3)cc2=O)c1", "note": "[TCMDC-141694]", "% Inhibition": -35.56}, {"smiles": "O=C(Nc1cccc(-c2ccc(-c3nc4ccccc4[nH]3)cc2)c1)c1cccnc1", "note": "[TCMDC-136924]", "% Inhibition": -5.994}, {"smiles": "S=C(NN=Cc1ccccn1)Nc1ccc(Cl)c(Cl)c1", "note": "[TCMDC-125522]", "% Inhibition": 102.5}, {"smiles": "O=C(NC1CCN(Cc2ccc(O)cc2)CC1)c1ccc(Cl)c(Cl)c1", "note": "[TCMDC-141735]", "% Inhibition": 18.11}, {"smiles": "Cc1[nH]nc2ccc(-c3cc(OC[C@@H](N)Cc4ccccc4)cnc3-c3cc4ccccc4s3)cc12", "note": "[TCMDC-136352]", "% Inhibition": 16.97}, {"smiles": "O=C(Nc1ccc(Cl)cc1)c1cc(Cl)ccc1NC(=O)C1CCc2ccccc2O1", "note": "(stereo not drawn) [TCMDC-136640]", "% Inhibition": -15.02}, {"smiles": "CCC1(C)CC(CCNCc2ccccc2O)(c2ccccc2OC)CCO1", "note": "(centres unmarked) [TCMDC-125080]", "% Inhibition": 19.87}, {"smiles": "O=C(Nc1nccs1)c1cc(-c2cccnc2)nc2ccc(Br)cc12", "note": "[TCMDC-125215]", "% Inhibition": -12.6}, {"smiles": "O=C(NC1CCCCC1)N(Cc1cccc(-c2ccc(CNCCc3ccccc3)cc2)c1)C1CCN(Cc2ccccc2)CC1", "note": "[TCMDC-140629]", "% Inhibition": 110.5}, {"smiles": "CC(C)N1CCC(N(Cc2ccc(-c3ccc(C(F)(F)F)cc3)cc2)C(=O)Cn2c(CCc3cccc(F)c3F)cc(=O)c3c2CCC3)CC1", "note": "[TCMDC-141280]", "% Inhibition": 120.6}, {"smiles": "Cc1cccc2nc(-c3ccc(-c4cccc(CNCc5cnn(-c6ccccc6)n5)c4)s3)[nH]c12.O=C(O)C(F)(F)F", "note": "[TCMDC-132972]", "% Inhibition": -22.07}, {"smiles": "CN1CCC(c2ccc(NC(=O)c3ccc(-c4cccc(C(F)(F)F)c4)o3)cc2)CC1", "note": "[TCMDC-134195]", "% Inhibition": 6.508}, {"smiles": "CCOc1ccc(C(=O)Nc2cc3c(c(C(F)(F)F)c2)CCNC3)cc1Cl", "note": "[TCMDC-139751]", "% Inhibition": 25.29}, {"smiles": "CC(Nc1ncc(-c2ccsc2)c(-c2nccs2)n1)c1ccc2c(c1)OCCO2", "note": "(centres unmarked) [TCMDC-125367]", "% Inhibition": -15.14}, {"smiles": "CN1CC[C@@H](Oc2cc(Nc3nc(-c4ccc(C#N)cc4)cs3)ccc2Cl)C1", "note": "[TCMDC-136291]", "% Inhibition": 12.39}, {"smiles": "O=c1cc(NCCCCNCc2ccc(Br)c(Br)c2)[nH]c2ccccc12", "note": "[TCMDC-139308]", "% Inhibition": -72.79}, {"smiles": "O=C(O)c1ccc(-c2c[nH]c3ncc(-c4ccc(Cl)cc4)cc23)cc1", "note": "[TCMDC-135860]", "% Inhibition": 22.96}, {"smiles": "Cn1cncc1CCN(Cc1ccc(-c2ccc(C(F)(F)F)cc2)cc1)C(=O)Cn1c(CCc2cccc(F)c2F)cc(=O)c2cccnc21", "note": "[TCMDC-141455]", "% Inhibition": 99.09}, {"smiles": "N[C@@H](CCNC1CCN(c2cccc(C(F)(F)F)c2)CC1)Cc1ccc(F)c(F)c1", "note": "[TCMDC-132301]", "% Inhibition": 119.6}, {"smiles": "O=C(c1ccccc1)C1CC1CN1CC=C(c2c[nH]c3ccccc23)CC1", "note": "(stereo not drawn) [TCMDC-136771]", "% Inhibition": -5.765}, {"smiles": "Cc1ccc(Cn2cnc3cc(C(=O)Nc4ccc(-c5cccc(CN(C)C)c5)cc4)ccc3c2=O)o1", "note": "[TCMDC-132366]", "% Inhibition": 91.1}, {"smiles": "COc1ccc2nccc([C@@H](O)CN3CCC(NCC(=O)Nc4cc(F)cc(F)c4)CC3)c2n1", "note": "[TCMDC-140675]", "% Inhibition": -19.08}, {"smiles": "Cc1cc(OCCCN2CCN(CCN3CCOCC3)CC2)ccc1NC(=O)COc1ccc(Cl)cc1C(=O)c1cc(Cl)cc(C#N)c1", "note": "[TCMDC-135999]", "% Inhibition": 30.59}, {"smiles": "Cc1cc(-c2cc(Cl)ccc2Cl)no1", "note": "[TCMDC-131691]", "% Inhibition": -15.9}, {"smiles": "NC(=NCCCCCCCCN=C(N)Nc1ccc(Cl)cc1)Nc1ccc(Cl)cc1", "note": "[TCMDC-131828]", "% Inhibition": 83.63}, {"smiles": "CCOC(=O)/C(=N\\OC(C)(C)C(=O)NCc1ccc(O)c(O)c1)c1csc(NC(c2ccccc2)(c2ccccc2)c2ccccc2)n1", "note": "[TCMDC-132099]", "% Inhibition": -13.25}, {"smiles": "COc1cc(C(=O)N2CCC(CCN3CCC4(CC3)CN(S(C)(=O)=O)c3ccccc34)CC2Cc2ccc(Cl)c(Cl)c2)cc(OC)c1OC", "note": "(stereo not drawn) [TCMDC-141627]", "% Inhibition": 50.03}, {"smiles": "CCc1cn2c3c(cc(C(=O)N[C@@H](Cc4ccccc4)[C@H](O)CNCc4ccc(C)cc4)cc13)N(C)S(=O)(=O)CC2", "note": "[TCMDC-135924]", "% Inhibition": 11.35}, {"smiles": "CN(C(=O)c1snnc1-c1ccccc1)C1CCN(CCCCCNC(=O)/C=C/c2ccc(Cl)c(Cl)c2)CC1", "note": "[TCMDC-139993]", "% Inhibition": -14.58}, {"smiles": "Nc1ncc(-c2ccsc2)cc1-c1nc2ccccc2[nH]1", "note": "[TCMDC-133557]", "% Inhibition": 13.31}, {"smiles": "Cc1cccc2nc(-c3ccc(-c4ccc(CNCc5cccc(N)c5)cc4)s3)[nH]c12.O=C(O)C(F)(F)F", "note": "[TCMDC-132932]", "% Inhibition": -65.22}, {"smiles": "Cc1cc(C)c2nc(N3CCC(C(=O)NCCCN4CCC(N5CCCCC5)CC4)CC3)sc2c1", "note": "[TCMDC-124448]", "% Inhibition": 62.4}, {"smiles": "C=CCn1c(=N)c(C(=O)NC2CCCCC2)cc2c(=O)n3cccc(C)c3nc21", "note": "[TCMDC-125083]", "% Inhibition": 96.68}, {"smiles": "c1ccc(CCNCc2ccc(-c3ccc(CNCc4ccc5c(c4)OCO5)cc3)nc2)cc1", "note": "[TCMDC-141648]", "% Inhibition": 21}, {"smiles": "CCOc1ccc(/C=C/C(=O)Nc2cccc3c2CCN(C)C3)cc1", "note": "[TCMDC-139243]", "% Inhibition": 3.869}, {"smiles": "CN1CCC[C@H]1COc1ccc(CN2CC[C@H](NC(=O)c3ccc(Cl)c(Cl)c3)C2)cc1Br", "note": "[TCMDC-140285]", "% Inhibition": 31.25}, {"smiles": "CCN(CC)CCOc1ccc(NC(=O)c2oc3ccccc3c2C=Cc2ccccc2)cc1", "note": "[TCMDC-132102]", "% Inhibition": 24.22}, {"smiles": "CC(C)(CNC(=O)[C@@H]1CCCN(CCOc2ccc(Cl)cc2)C1)c1nc(-c2ccc(Cl)c(O)c2)c(-c2ccncc2)[nH]1", "note": "[TCMDC-141125]", "% Inhibition": 7.649}, {"smiles": "CN1CCCC1CCNc1ncc2c(-c3ccc(NC(=O)Nc4cc(C(F)(F)F)ccc4F)c(F)c3)nn(C)c2n1", "note": "(centres unmarked) [TCMDC-141610]", "% Inhibition": 99.17}, {"smiles": "CC(C)(C)OC(=O)/C=C(\\C(=O)OCc1ccc([N+](=O)[O-])cc1)c1csc(NC(c2ccccc2)(c2ccccc2)c2ccccc2)n1", "note": "[TCMDC-131971]", "% Inhibition": 65.48}]}]}
